This passage reports Potency and outcome results from PubChem BioAssay (Tox21).

A number with no mark means an inactive call. Results filed as inconclusive are left out. Activity calls are given as the source filed them. Unless noted, calls come from the whole dose curve.

Test [1] in a line: Nuclear factor erythroid 2-related factor 2/antioxidant responsive element (Nrf2/ARE) small molecule agonists: luciferase reporter gene qHTS assay in human keratinocytes (AID 1919969). Note: nearly all actives have a fitted effect of over 35% in size. Note: potency is the fitted concentration of half-maximal effect.
Test [2] concerns the target Gonadotropin-releasing hormone receptor (Homo sapiens) (UniProt P30968). The experiment in a line: Human gonadotropin-releasing hormone receptor (GnRHR) small molecule agonists, calcium flux assay in GnRHR-HEK293 cells (AID 1920063). Note: nearly all actives have a fitted effect of over 35% in size. The procedure, abridged: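 HEK293 cells stably expressing human GnRHR were plated 18 h at 37 °C, loaded with calcium dye 1 h at 37 °C, then given compound in agonist mode; fluorescence (Ex/Em 480/540) read kinetically for 3 min at 1 s intervals.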
On the technique in general: Calcium flux is commonly read through the fluorescence of an indicator in the cells.

Test [3] has as its target KiSS-1 receptor (Homo sapiens) (UniProt Q969F8). The test can be described thus: Human kisspeptin (KISS1R) small molecule agonists, calcium flux assay in KISS1R-HEK293 cells (AID 1920064; active = well fitted activation curve with a large enough effect in the repeat runs). The procedure, abridged: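 HEK293 cells stably expressing human KISS1R were plated 18 h at 37 °C, loaded with calcium dye for 1 h at 37 °C, then given compound by pin tool. Fluorescence (Ex/Em 480/540) was read kinetically for 3 min.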

A short description of test [4]: G protein-coupled receptor (GPCR) small molecule agonists, calcium flux assay: HEK293 wild type cell line counter screen (AID 1920065). In short, it runs like this: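 Cells were plated and cultured 18 h at 37 C/5% CO2, then loaded with calcium dye for 1 h at 37 C. Compounds in DMSO were pin-transferred in agonist mode, and fluorescence (Ex/Em 480/540) was read kinetically for 3 min at 1 s intervals.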

The nature of test [5]: p53 small molecule agonists, cell-based qHTS assay with human liver microsomes (AID 1963577).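 Note: p53 response element beta-lactamase reporter cells with liver microsomes plus NADPH.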 In short, it runs like this: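 With metabolic activation: human liver microsomes (0.5 mg/mL final) plus NADPH (0.5 mg/mL final) added alongside compounds to p53RE-bla cells; 16 h 37 C exposure; beta-lactamase read by LiveBLAzer fluorescence.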
Background: In qHTS, concentration-response curves come from the screen itself.

A short description of test [6]: p53 small molecule agonists, cell-based qHTS assay with rat liver microsomes (AID 1963578). The procedure, abridged: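 Metabolic activation by rat liver microsomes and NADPH, each 0.5 mg/mL final, added right after compounds to p53RE-bla reporter cells (4,000/well, plated 5 h earlier). 16 h at 37 C, then LiveBLAzer substrate for 2 h at room temperature in the dark; fluorescence read-out.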

Test [7] can be described thus: p53 small molecule agonists, cell-based qHTS assay with human liver microsomes: qHTS cell viability counter screen (AID 1963579). Note: nearly all actives have a fitted effect of over 45% in size. Note: potency is the fitted concentration of half-maximal effect. In short, it runs like this:
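Metabolic activation used human liver microsomes and NADPH, both 0.5 mg/mL final, over 16 hours at 37 C on p53RE-bla cells (4,000/well). Cytotoxicity measured by CellTiter-Glo luminescence, 30 min at room temperature.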

Test [8] can be described thus: p53 small molecule agonists, cell-based qHTS assay with rat liver microsomes: qHTS cell viability counter screen (AID 1963580). Note: nearly all actives have a fitted effect of over 45% in size. Note: potency is the fitted concentration of half-maximal effect. In short, it runs like this: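 Viability is assessed in parallel with the p53 reporter read: HCT-116 p53RE-bla cells receive compounds plus rat microsomes and NADPH (0.5 mg/mL final apiece), incubate 16 h at 37 C, and then CellTiter-Glo luminescence is recorded.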

Test [9] is described as follows: p53 small molecule agonists, cell-based qHTS assay: qHTS cell viability counter screen (AID 1963581). Note: nearly all actives have a fitted effect of over 45% in size. Note: potency is the fitted concentration of half-maximal effect. The procedure, abridged:
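p53RE-bla HCT-116 cells were exposed to compounds for 16 h at 37 C; after the beta-lactamase FRET read in the same wells, CellTiter-Glo was added and luminescence (intracellular ATP) read after 30 min at room temperature.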

In test [10] the target is 5-hydroxytryptamine receptor 2A (Homo sapiens) (UniProt P28223). The test can be described thus: 5-hydroxytryptamine receptor 2A (HTR2A) small molecule antagonists, cell-based qHTS assay (AID 1963586). Note: nearly all actives have a fitted effect of over 45% in size. Note: potency is the fitted concentration of half-maximal effect. The procedure, abridged:
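Antagonist-mode intracellular calcium assay: DOI (4 nM) added after 5 min compound pre-incubation at room temperature to dye-loaded HTR2A-CHO cells. Fluorescence followed for 3 min, sampled every second.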

Test [11] has the same target. The test can be described thus: 5-hydroxytryptamine receptor 2A (HTR2A) small molecule agonists, cell-based qHTS assay (AID 1963587). Note: nearly all actives have a fitted effect of over 30% in size. Note: potency is the fitted concentration of half-maximal effect. In short, it runs like this: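 CHO cells stably expressing human HTR2A, plated 18 h, loaded with calcium dye 1 h at 37 C. Agonist mode: compounds added and intracellular calcium fluorescence recorded kinetically for 2 min at 1 sec intervals.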

Test [12] deals with Muscarinic acetylcholine receptor M1 (Homo sapiens) (UniProt P11229). The test can be described thus: Cholinergic receptor muscarinic 1 (CHRM1) small molecule antagonists, cell-based qHTS assay (AID 1963588). Note: nearly all actives have a fitted effect of over 40% in size. Note: potency is the fitted concentration of half-maximal effect. The procedure, abridged: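 CHRM1-CHO calcium-flux assay, antagonist mode. Cells were seeded 18 h, dye-loaded 1 h at 37 C and given compound for 5 min at RT, then acetylcholine was added at 50nM. FDSS fluorescence was read 3 min; 15 concentrations, three runs.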

Test [13] addresses Beta-2 adrenergic receptor (Homo sapiens) (UniProt P07550). The experiment in a line: Adrenergic beta2 receptor (ADRB2) small molecule antagonists, cell-based qHTS assay (AID 1963592). Note: series mostly up to about 92 µM; nearly all actives have a fitted effect of over 50% in size. In short, it runs like this: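 Cells (CHO, stable ADRB2 overexpression) incubated 18-20hr at 37C; compounds added from DMSO; agonist mix (1nM isoproterenol, 100uM IBMX, 25uM Ro-20-1724) added; 0.5hr RT; d2-cAMP and anti-cAMP-cryptate added; 1hr RT; 665/615 nm read.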

Test [14] concerns the target D(2) dopamine receptor (Homo sapiens) (UniProt P14416). The experiment in a line: Dopamine D2 receptor (DRD2) small molecule agonists, cell-based qHTS assay (AID 1963594). Note: nearly all actives have a fitted effect of over 35% in size. The procedure, abridged:
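HEK293 cells stably expressing human DRD2, pre-treated with PDE inhibitor Ro20-1724 (0.1 mM final) and compound 10 min at room temperature, then stimulated with NKH477 (200nM […]) for 30 min. cAMP read by HTRF (665/620 nm).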

For test [15] the target is unchanged. The experiment in a line: Dopamine D2 receptor (DRD2) small molecule antagonists, cell-based qHTS assay (AID 1963595; active = well fitted inhibition curve with a large enough effect in the signal ratio in the repeat runs, with a control signal flat; the % refers to the signal ratio). In short, it runs like this: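 Human DRD2 antagonist qHTS measuring cAMP by HTRF. The cells are exposed to compound for 10 min, then to NKH477 (200 nM) and quinpirole (12 nM) for 30 min at RT, with Ro20-1724 (0.1 mM) present throughout.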
Test [16] concerns the target Muscarinic acetylcholine receptor M1 (Homo sapiens) (UniProt P11229). The experiment in a line: Cholinergic receptor muscarinic 1 (CHRM1) small molecule agonists, cell-based qHTS assay (AID 1963589). Note: nearly all actives have a fitted effect of over 35% in size. In short, it runs like this:
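CHO cells stably expressing human CHRM1, seeded 18 h at 37 C/5% CO2, dye-loaded 1 h at 37 C, then given compound in agonist mode; intracellular calcium fluorescence read kinetically at 1 s intervals. Fifteen concentrations, three independent runs.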

The nature of test [17]: p53 small molecule agonists, cell-based qHTS assay (AID 1963582; active = well fitted activation curve with a large enough effect in the signal ratio in the repeat runs, not every such curve was filed as active; the % refers to the signal ratio). The procedure, abridged:
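p53RE-bla beta-lactamase reporter cells rested 5 h at 37 C/5% CO2, then received compounds in DMSO by pin transfer and were incubated 16 h at 37 C. LiveBLAzer B/G FRET substrate was loaded for 2 h at room temperature before fluorescence reading.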

Test [18] in a line: cAMP Responsive Elements (CRE) small molecule agonists, cell-based qHTS assay (AID 1963590). In short, it runs like this:
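CRE-bla HEK 293T cells in DMEM with 10% dialyzed FBS, NEAA, pyruvate and 25 mM HEPES were plated 18 h at 37 C/5% CO2, then exposed to compounds in DMSO for 3 h before LiveBLAzer B/G FRET substrate addition.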

Test [19] is described as follows: cAMP Responsive Elements (CRE) small molecule antagonists, cell-based qHTS assay (AID 1963591; active = well fitted inhibition curve with a large enough effect in the signal ratio in the repeat runs, not every such curve was filed as active; the % refers to the signal ratio; note: potency is the fitted concentration of half-maximal effect). In short, it runs like this:
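CRE-bla HEK293T cells were plated 18 h at 37 °C/5% CO2, pinned with compound in DMSO, then stimulated with NKH477 at 0.25 uM final for 3 h. LiveBLAzer B/G FRET substrate was added and plates incubated 2 h at room temperature.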

Test [20] has as its target Beta-2 adrenergic receptor (Homo sapiens) (UniProt P07550). The experiment in a line: Adrenergic beta2 receptor (ADRB2) small molecule agonists, cell-based qHTS assay (AID 1963593).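 Note: CHO cells stably overexpressing human ADRB2.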 In short, it runs like this: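 CHO cells stably over-expressing ADRB2 were plated overnight at 37C, then dosed with compounds plus a stimulation mix containing 100uM IBMX and 25uM Ro-20-1724 for 0.5hr at room temperature. cAMP was measured by HTRF competition, 1hr.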

Sequence of KiSS-1 receptor (Homo sapiens) (Q969F8 whole entry, looked up): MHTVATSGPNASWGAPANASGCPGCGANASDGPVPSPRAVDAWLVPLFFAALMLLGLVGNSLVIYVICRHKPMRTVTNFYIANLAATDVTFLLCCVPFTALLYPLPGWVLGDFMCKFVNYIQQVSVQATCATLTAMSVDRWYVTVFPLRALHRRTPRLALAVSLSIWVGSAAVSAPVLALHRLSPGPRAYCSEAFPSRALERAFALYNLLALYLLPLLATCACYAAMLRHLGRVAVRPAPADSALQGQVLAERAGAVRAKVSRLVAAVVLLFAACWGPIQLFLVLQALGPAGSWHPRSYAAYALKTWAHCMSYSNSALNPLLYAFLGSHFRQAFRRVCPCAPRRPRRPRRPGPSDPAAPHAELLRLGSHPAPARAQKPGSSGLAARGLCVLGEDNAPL
Sequence of Beta-2 adrenergic receptor (Homo sapiens) (P07550 whole entry, looked up): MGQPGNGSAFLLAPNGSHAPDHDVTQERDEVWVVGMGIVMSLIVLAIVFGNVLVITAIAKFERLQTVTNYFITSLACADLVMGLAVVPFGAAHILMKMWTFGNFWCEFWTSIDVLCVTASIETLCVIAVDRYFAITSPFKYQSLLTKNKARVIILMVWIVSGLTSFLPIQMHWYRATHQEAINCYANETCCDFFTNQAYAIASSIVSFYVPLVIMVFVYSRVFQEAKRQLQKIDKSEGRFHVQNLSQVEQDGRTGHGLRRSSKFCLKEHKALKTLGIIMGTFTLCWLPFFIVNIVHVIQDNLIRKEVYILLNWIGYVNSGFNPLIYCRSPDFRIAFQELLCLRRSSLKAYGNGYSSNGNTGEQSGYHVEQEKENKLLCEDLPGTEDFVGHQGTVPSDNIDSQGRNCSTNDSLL
Sequence of Gonadotropin-releasing hormone receptor (Homo sapiens) (P30968 whole entry, looked up): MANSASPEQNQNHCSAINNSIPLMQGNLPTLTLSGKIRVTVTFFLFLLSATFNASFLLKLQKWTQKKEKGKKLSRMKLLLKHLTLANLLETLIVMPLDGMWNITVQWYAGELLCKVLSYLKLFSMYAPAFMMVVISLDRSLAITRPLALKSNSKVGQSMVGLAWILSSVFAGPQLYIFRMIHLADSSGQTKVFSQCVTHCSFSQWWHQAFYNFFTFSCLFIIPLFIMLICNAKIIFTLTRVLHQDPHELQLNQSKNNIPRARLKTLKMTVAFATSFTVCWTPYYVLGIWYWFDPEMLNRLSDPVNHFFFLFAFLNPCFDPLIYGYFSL
Sequence of 5-hydroxytryptamine receptor 2A (Homo sapiens) (P28223 whole entry, looked up): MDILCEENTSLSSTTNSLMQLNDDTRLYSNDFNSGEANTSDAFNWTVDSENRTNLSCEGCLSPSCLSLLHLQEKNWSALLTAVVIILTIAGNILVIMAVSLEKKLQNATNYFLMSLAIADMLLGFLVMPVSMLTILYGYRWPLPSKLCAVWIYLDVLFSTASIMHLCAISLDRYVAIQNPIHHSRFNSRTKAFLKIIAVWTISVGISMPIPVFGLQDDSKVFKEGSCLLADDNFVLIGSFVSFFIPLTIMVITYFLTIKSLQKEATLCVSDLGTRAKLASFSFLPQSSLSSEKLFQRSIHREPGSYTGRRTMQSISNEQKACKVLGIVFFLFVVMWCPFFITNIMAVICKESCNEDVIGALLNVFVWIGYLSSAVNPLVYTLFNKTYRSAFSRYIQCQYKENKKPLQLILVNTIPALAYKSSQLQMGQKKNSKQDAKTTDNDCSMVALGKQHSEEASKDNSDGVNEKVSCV
Sequence of D(2) dopamine receptor (Homo sapiens) (P14416 whole entry, looked up): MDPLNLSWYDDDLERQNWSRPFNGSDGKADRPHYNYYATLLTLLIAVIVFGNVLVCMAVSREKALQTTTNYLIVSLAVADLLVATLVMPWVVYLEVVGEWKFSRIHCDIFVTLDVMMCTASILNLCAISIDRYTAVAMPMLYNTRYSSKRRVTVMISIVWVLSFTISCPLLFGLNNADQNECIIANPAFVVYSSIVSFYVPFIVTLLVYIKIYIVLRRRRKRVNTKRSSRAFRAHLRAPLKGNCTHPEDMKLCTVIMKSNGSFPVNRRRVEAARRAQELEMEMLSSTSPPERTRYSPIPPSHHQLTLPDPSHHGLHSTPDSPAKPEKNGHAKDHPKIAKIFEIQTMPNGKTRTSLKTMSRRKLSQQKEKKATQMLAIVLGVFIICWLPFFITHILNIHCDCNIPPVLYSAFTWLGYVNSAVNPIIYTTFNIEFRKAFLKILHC
Sequence of Muscarinic acetylcholine receptor M1 (Homo sapiens) (P11229 whole entry, looked up): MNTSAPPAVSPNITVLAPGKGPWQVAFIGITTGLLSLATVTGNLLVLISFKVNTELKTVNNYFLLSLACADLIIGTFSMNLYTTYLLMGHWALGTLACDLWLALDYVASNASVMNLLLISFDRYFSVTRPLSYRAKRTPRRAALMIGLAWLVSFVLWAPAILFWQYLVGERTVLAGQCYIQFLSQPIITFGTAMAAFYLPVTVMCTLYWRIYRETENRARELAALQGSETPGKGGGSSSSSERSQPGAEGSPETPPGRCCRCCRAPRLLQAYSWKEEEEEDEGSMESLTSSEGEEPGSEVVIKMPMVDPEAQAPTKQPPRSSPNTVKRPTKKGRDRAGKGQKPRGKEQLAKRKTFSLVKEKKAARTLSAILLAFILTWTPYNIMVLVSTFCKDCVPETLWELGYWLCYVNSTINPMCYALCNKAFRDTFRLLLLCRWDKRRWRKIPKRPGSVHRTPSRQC

Regarding `CC(=O)Nc1ccn(C2COC(COC(=O)c3ccccc3)O2)c(=O)n1` (stereo not given), the Potency entry in test [1], in test [2], in test [5], in test [6], in test [7] and in test [8] was “inactive” throughout. For the same compound, the Potency result in [9], in [10], in test [11], in test [12], in test [13] and in test [14] was “inactive” throughout. For the same compound, the Potency result in test [15] is “inactive”. Further, the result in test [3] and in [4] was inactive.
With `CCCCCCCC/C=C\CCCCCCCCOCCO`, the Potency entry in [1], in test [2], in [5], in test [6], in test [11] and in [12] was “inactive” in each case. The Potency result in test [16], in [13] and in test [14] was “inactive” in each case. Moreover, the result in test [3] and in test [4] was inactive. Besides, the Potency in test [7] was 53 µM (active); in test [8] it was 53 µM (active); in test [9], 21.1 µM (active); in test [10] it was 24.4 µM (active).
With `CCCC(C)C=O` (stereo not given), the Potency result in test [1], in test [2], in test [5], in [6], in test [7] and in test [9] was “inactive” in each case. Further, the Potency result in test [17], in test [10], in [11], in test [12], in test [16] and in test [18] was “inactive” throughout. In addition, the Potency entry in test [19], in [13], in [14] and in test [15] was “inactive” throughout. Also, the result in test [3] and in [4] was inactive.
As to `OCCN1C[C@H](O)[C@@H](O)[C@H](O)[C@H]1CO`, the Potency entry in test [1], in test [2], in test [5], in test [6], in test [7] and in test [8] was “inactive” throughout. Further, the Potency entry in test [17], in [10], in test [11], in test [12], in test [18] and in [19] was “inactive” each time. Besides, the Potency entry in test [13], in test [20], in test [14] and in [15] was “inactive” in each case. Moreover, the outcome in test [3] and in test [4] was inactive.
Consider `Cc1cc(C)n(CO)n1`, for which the Potency entry in [1], in [2], in test [5], in [6], in test [7] and in test [8] was “inactive” throughout. The Potency entry in test [17], in test [10], in test [11], in test [12], in test [16] and in test [18] was “inactive” in each case. In addition, the Potency entry in [19], in test [13], in [20], in test [14] and in test [15] was “inactive” each time. In addition, the result in test [3] and in [4] was inactive.
With `CCN(CC)CCNc1ccc(CNC=O)c2sc3ccc(OC)cc3c(=O)c12`, the Potency was 24.3 µM (active) in test [1], 3.89 µM (active) in [11], 10.6 µM (active) in [12] and 21.7 µM (active) in [19]. Moreover, the Potency entry in [2], in test [5], in test [6], in test [7], in test [9] and in test [10] was “inactive” each time. In addition, the Potency entry in [16], in test [18] and in test [14] was “inactive” in each case. For the same compound, the outcome in test [3] and in [4] was inactive.
In the case of `Nc1c(CC(=O)O)cccc1C(=O)c1ccc(Br)cc1`, the Potency entry in test [1], in [2], in [5], in test [6], in test [7] and in test [8] was “inactive” each time. The Potency entry in test [13], in test [14] and in test [15] was “inactive” in each case. The outcome in test [3] and in test [4] was inactive.
As to `CCCOc1ccc(C(=O)OCCN(CC)CC)cc1N`, the Potency entry in test [1], in [2], in test [5], in [6], in [7] and in [8] was “inactive” in each case. Besides, the Potency result in [9], in test [17], in test [19], in test [13], in [14] and in [15] was “inactive” each time. Besides, the result in test [3] and in [4] was inactive.
